# Screening results (PubChem BioAssay)
# GDH-TPI counter: inhibits GDH-TPI coupling enzymes, artifact for Mtb FBA screen; GDH-TPI coupled enzyme counterscreen, NADH absorbance; inhibition, % at 4.8 µM; actives 1.2% (n = 360,000); in the data active = inhibition above about 30%;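 note: 0% = DMSO wells and 100% = wells lacking the enzyme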
# Y pestis TopoI: blocks Yersinia pestis topoisomerase I activity; Y. pestis Topo-I cleavage product accumulation, plate reader; activity, % at 10 µM; actives 0.064% (n = 360,000); AID 504884; in the data active = activity above about 50%, passing the limit was not always enough
# PrP UTR inh: inhibition of PrP 5' UTR reporter expression; actives 0.35% (n = 340,000); inhibition, % (test concentration not listed); cell-based PrP 5' UTR mRNA reporter, plate reader; AID 488862; in the data active = inhibition above about 52%; note: 0 = median of the neutral control wells
# FBA Mtb inh: inhibitors of M. tuberculosis fructose-bisphosphate aldolase. inhibition, % at 1 µM. purified M. tuberculosis FBA, fluorescence read-out. AID 588726. P9WQA3. actives 2.3% (n = 360,000); in the data active = inhibition above about 27%;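 note: 0% = vehicle and 100% = reference inhibitor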
# Target sequence (P9WQA3 whole entry, looked up): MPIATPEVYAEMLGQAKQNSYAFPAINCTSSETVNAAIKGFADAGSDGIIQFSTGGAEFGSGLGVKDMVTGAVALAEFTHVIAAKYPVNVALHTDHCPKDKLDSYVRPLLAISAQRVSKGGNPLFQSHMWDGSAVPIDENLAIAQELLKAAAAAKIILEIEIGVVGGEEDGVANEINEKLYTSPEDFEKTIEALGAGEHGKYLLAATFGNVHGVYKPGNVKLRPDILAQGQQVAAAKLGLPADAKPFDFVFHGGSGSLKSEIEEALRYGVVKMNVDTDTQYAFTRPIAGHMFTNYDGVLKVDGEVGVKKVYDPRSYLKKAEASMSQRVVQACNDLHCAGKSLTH
# PrPC TRFRET: inhibitors of human cell surface prion protein PrPC | P04156 | TR-FRET read-out | inhibition, % at 13.8 µM | actives 0.43% (n = 370,000) | AID 720596; in the data active = inhibition above about 24%; note: 0% = median of the test wells and 100% = reference compound wells
# Mtb hypoxia rep: Mtb hypoxia fluorescent reporter inhibition; fluorescence inhibition, % (concentration not given with the values); actives 0.1% (n = 300,000); M. tuberculosis hypoxia-regulated fluorescent reporter, fluorescence; AID 1159583; in the data active = fluorescence inhibition mostly above about 23%, no sharp cut-off; inactive = mostly below about 17%
# * marks the source's active call; other numbers are inactive results; · = no result shown; + = active, no number. Sampled rows, rich in hits. Any-hit rate of the full collection: about 3.8%.
SMILES,GDH-TPI counter,Y pestis TopoI,PrP UTR inh,FBA Mtb inh,PrPC TRFRET,Mtb hypoxia rep
COc1ccccc1C(=O)NC(=Cc1ccccc1)C(=O)Nc1ccc(C(=O)O)cc1,·,·,·,·,·,2.9
Cc1ccc(C(=O)/C=C/c2ccc(F)cc2)o1,39.1*,2.2,-27.0,-2.7,-3.8,5.1
CCCC(=NNc1ccc(Cl)cc1)c1cnnc(-c2ccccc2)n1,·,·,·,·,·,6.4
O=C(Nc1ccc2nc(-c3cccs3)c(-c3cccs3)nc2c1)NC1CC1,32.1*,0.2,-5.7,9.6,-4.0,5.0
O=C1C(SCCO)=C(SCCO)C(=O)c2ccccc21,6.3,2.8,-3.1,-3.6,64.9*,·
CC12CN3CCN(CC(C3)/C1=N/NC(N)=O)C2,0.7,-5.7,-22.2,1.9,-0.3,·
Cc1ccc(S(=O)(=O)NC(=O)c2ccc(-c3ccc(C)c4ccccc34)o2)cc1,29.3,30.4,-19.3,130.5*,0.0,0.5
CC(CCN1C(N(C)C)=NCC1C)c1ccccc1 (stereo not drawn),·,·,·,·,·,12.2
Cc1nnc(C)n1N=Cc1cccc(Oc2ccccc2)c1,·,·,·,·,·,11.1
O=C1NC(=O)/C(=C/c2ccco2)N1,39.7*,1.3,-8.7,-1.9,-8.3,·
COc1ccc(Cl)cc1-n1c(=S)sc2c(=O)[nH]c(SCC(=O)NCC3CCCO3)nc21 (stereo not drawn),38.1*,7.5,-40.8,0.0,-2.8,-8.6
Oc1ccc(/C=N/NC(=S)N/N=C/c2ccc(O)cc2)cc1,75.3*,-19.8,-29.5,3.5,-8.8,·
Cc1ccc(-n2c(-c3cccs3)nc3ccccc3c2=O)cc1,21.9,16.7,-24.5,0.9,-20.7,·
c1ccc2oc(-c3ccc4c(c3)CNCc3cnnn3-4)cc2c1,·,·,·,+,-8.6,·
CC1(C(=O)N2CC3(CC(c4ccccc4)=NO3)CC2C(=O)NCC(N)=O)CC1 (stereo not drawn),·,·,·,·,·,9.9
COc1cc(OC)cc(-c2c(C#Cc3ccsc3)c3cc(-c4cccc5[nH]cc(C=O)c45)ccc3n2C)c1,32.3*,-5.6,-20.3,6.4,0.5,1.7
N#CC(=Cc1ccc(C(=O)O)cc1)c1ccccn1,·,·,·,·,·,-0.2
CN1C(=C2C(=O)OC(C)(C)OC2=O)Sc2ccccc21,45.7*,3.4,-74.8,-3.0,-0.8,14.4
Cc1cccc(N=Cc2c(O)n(-c3ccccc3C)c(=O)[nH]c2=O)c1,47.8*,-1.8,-8.6,-1.6,3.5,15.7
CCC(=O)OCOc1ccc(/C=C2/CCC(CN(C)C)C2=O)cc1 (stereo not drawn),31.9*,32.0,-26.0,-1.6,1.6,·
Cc1ccc(OCC(=O)N/N=C/C=C/c2ccco2)cc1C,36.6*,20.3,-15.2,-2.0,-4.9,·
O=[N+]([O-])c1ccccc1C=NN1CCN(Cc2ccccc2Cl)CC1,·,·,·,·,·,18.9
CC(C)NC(=O)N(C)CC1Oc2c(NS(=O)(=O)c3cn(C)cn3)cccc2C(=O)N(C(C)CO)CC1C (stereo not drawn),·,·,·,·,·,12.6
CCCCC(CC)Cn1c2nc3ccccc3nc2c2c(=N)oc(C)nc21 (stereo not drawn),·,·,·,·,·,3.6
CCOC(=O)c1cc(-c2ccc(/C=N\n3cnnc3)o2)ccc1Cl,46.5*,10.7,-19.4,0.6,-7.3,·
SMILES,GDH-TPI counter,Y pestis TopoI,PrP UTR inh,FBA Mtb inh,PrPC TRFRET,Mtb hypoxia rep
COc1ccc(/C=C2\SC(=O)N(CCNC(=O)C3CC(=O)N(c4ccccc4)C3)C2=O)cc1 (stereo not drawn),25.2,39.9,-33.2,-1.8,5.0,2.9
COc1cc(/C=C2\NC(=S)NC2=O)ccc1OCc1cccc(C(=O)O)c1,32.2*,5.8,-15.4,2.3,-27.4,9.8
Nc1nnnn1/N=C/c1cc(Br)ccc1O,32.4*,-2.4,·,-1.8,-6.2,·
Oc1ccc(Cl)cc1/C=N/c1nccs1,13.1,-2.9,-43.8,3.2,-4.3,·
O=C(C=Cc1ccccc1)N1CCCC1CO (stereo not drawn),·,·,·,·,·,0.0
Cc1cc(C(=O)O)ccc1NC=C1CCCC(C)C1=O (stereo not drawn),·,·,·,·,·,-1.9
O=C(O)CC/C(=N\Nc1ccc(S(=O)(=O)N2CCOCC2)cc1[N+](=O)[O-])c1cccs1,67.1*,5.2,-3.3,-15.9,-41.9,·
COc1cc(C=NN=C(N)c2nonc2N)cc(Br)c1OCc1ccccc1C,·,·,·,·,·,-2.1
COc1ccc2cc(C(=O)C3CCCN(C(=O)CCc4cnn(C)c4)C3)ccc2c1 (stereo not drawn),7.8,23.6,-22.2,126.7*,1.8,7.2
O=C(Cn1cc(COc2ccc3ccc(=O)oc3c2)nn1)c1ccc(O)cc1,41.2*,-2.4,-11.6,7.4,13.5,·
Cc1noc(C)c1S(=O)(=O)N(C)CC1Oc2ccc(NC(=O)Cc3ccccc3)cc2C(=O)N(C(C)CO)CC1C (stereo not drawn),·,·,·,·,·,2.9
CCOc1ccccc1-c1ccc(C(=O)NCc2ccccc2)o1,13.6,-9.7,-26.7,+,1.2,11.2
Cc1cc2cc3c(=O)[nH]c(=O)nc-3n(CC(O)C(O)C(O)CO)c2cc1C (stereo not drawn),26.1,8.3,-33.2,149.1*,-28.1,·
CSc1ccccc1OCc1cc(C(=O)NCCCc2ccccc2)no1,5.9,57.9*,-1.4,0.3,0.1,8.6
Cc1cc(C(=O)NN=Cc2ccc(-c3cccc(Cl)c3)o2)n[nH]1,·,·,·,·,·,-2.4
CC(=O)Nc1nc(-c2ccccc2)cc(-c2ccco2)c1C#N,16.4,10.6,-55.5,+,-17.7,·
CCOc1ccc2oc(C(=O)OCC(=O)NC3CCCCC3)c(C)c2c1,-6.5,-2.7,-15.3,21.8,-4.7,31.6*
CCC(C)C(C)=NNC(=O)c1ccccc1OCCOc1ccccc1 (stereo not drawn),·,·,·,·,·,4.4
O=C(C[n+]1cc(Br)cc2ccccc21)c1ccccc1,0.5,7.2,-9.7,-1.6,-11.8,11.6
COc1ccc(OC)c(-c2cc(C(=O)NN=Cc3cc(OC)c(OC)cc3OC)c3ccccc3n2)c1,·,·,·,·,·,-8.4
O=C1C=C(c2cc(Cl)cc(Cl)c2)CC(c2ccc3c(c2)OCO3)C1 (stereo not drawn),·,·,·,·,·,2.4
Cc1ccc(N(CC(=O)N/N=C/c2cc(C)n(-c3ccccc3)c2C)S(C)(=O)=O)c(C)c1,-1.3,17.5,-10.0,-0.6,-5.6,·
O=C(Cn1cc(COc2c(F)c(F)c(Br)c(F)c2F)nn1)c1ccc(O)cc1,31.1*,-1.1,-28.9,0.2,-0.5,·
C=CCn1c(N)c(C(=O)NCC2CCCO2)c2nc3ccccc3nc21 (stereo not drawn),4.1,-0.2,-20.8,144.2*,-5.3,0.0
O=C1N=C(N2CCCC2)S/C1=C\c1ccccc1,54.0*,-5.4,2.8,-4.1,-26.9,·
O=c1oc2c(CN3CCN(CCO)CC3)c(O)ccc2cc1-c1ccccn1,17.5,4.3,-16.0,+,-12.3,4.3
